Results reported in PubChem BioAssay (EPA / NIEHS).
Results filed as inconclusive are left out. Calls of active or inactive are those of the source. Rule for the calls, unless noted: active = hit-call score of the fitted dose curve at least 0.9, where 1 is the maximum; inactive = score below 0.9.

Tested on: not listed separately
Test: ATG_VDRE_CIS: Attagene CIS-FACTORIAL HepG2 Assay for human Vitamin D Receptor Element (VDRE) (AID 2282968)
Conditions: HepG2 VDRE cis-reporter transcription, actives raise or lower the signal
How it was run: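 HepG2 cells transiently transfected with cis-element reporter units, dosed 24 h; reporter mRNA measured by RT-PCR, 6-FAM labeling, HpaI digestion and capillary electrophoresis. Activity fitted bidirectionally against DMSO baseline.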

Structure (SMILES)	AC50	outcome
ClC1=C(Cl)[C@]2(Cl)[C@@H]3[C@H]4C[C@H]([C@@H]5O[C@H]45)[C@@H]3[C@@]1(Cl)C2(Cl)Cl	2.18 µM (active)	–
O=C(NC(=O)c1cc(F)c(F)cc1Cl)Nc1cc(F)ccc1N1CCC(C(=O)O)CC1	–	inactive
C=CC(N)=O	100 µM (active)	–
N#Cc1ccc(N(CC(N)=O)CC(F)(F)F)cc1C(F)(F)F	–	inactive
CC(c1ccc(O)cc1)(c1ccc(O)cc1)c1ccc(O)cc1	6.08 µM (active)	–
ClC1=C(Cl)[C@]2(Cl)[C@@H]3[C@@H](Cl)[C@H]4O[C@H]4[C@@H]3C1(Cl)C2(Cl)Cl	–	inactive
CCCN(CCC)N=O	–	inactive
Cc1cc(O)ccc1Cl	–	inactive
CN(C)c1nc(=O)n(C2CCCCC2)c(=O)n1C	–	inactive
CC#Cc1cc(C)nc(Nc2ccccc2)n1	65.6 µM (active)	–
CCCCCCCCCC[N+](C)(C)CCCCCCCCCC	8.67 µM (active)	–
CC1=C2C[C@H]3[C@@H](CC=C4C[C@@H](O)CC[C@@]43C)[C@@H]2CC[C@]12O[C@@H]1C[C@H](C)CN[C@H]1[C@H]2C	–	inactive
Oc1ccc(Cl)cc1Cl	–	inactive
Nn1cnnc1	–	inactive
OCC(O)CO	–	inactive
C=CC(=O)NCNC(=O)C=C	–	inactive
O=C(O)C(F)(F)C(F)(F)C(F)(F)C(F)(F)C(F)(F)F	–	inactive
CCC(C)(CC)c1cc(NC(=O)c2c(OC)cccc2OC)on1	0.977 µM (active)	–
Cc1cc2c3c(c1)C(c1ccccc1)=N[C@@H](NC(=O)c1ccncc1)C(=O)N3CC2	5.69 µM (active)	–
O=C(N[C@H]1CN2CCC1CC2)c1cc2ccoc2cn1	–	inactive
O=S(=O)(O)C(F)(F)C(F)(F)C(F)(F)C(F)(F)F	–	inactive
C1CC2OC2CC1C1CO1 (configuration not stated)	–	inactive
CCSC(=O)N(CC)C1CCCCC1	18.1 µM (active)	–

Target: Nuclear receptor subfamily 1 group I member 3 (Homo sapiens) (UniProt Q14994)
Sequence (Q14994 whole entry, looked up): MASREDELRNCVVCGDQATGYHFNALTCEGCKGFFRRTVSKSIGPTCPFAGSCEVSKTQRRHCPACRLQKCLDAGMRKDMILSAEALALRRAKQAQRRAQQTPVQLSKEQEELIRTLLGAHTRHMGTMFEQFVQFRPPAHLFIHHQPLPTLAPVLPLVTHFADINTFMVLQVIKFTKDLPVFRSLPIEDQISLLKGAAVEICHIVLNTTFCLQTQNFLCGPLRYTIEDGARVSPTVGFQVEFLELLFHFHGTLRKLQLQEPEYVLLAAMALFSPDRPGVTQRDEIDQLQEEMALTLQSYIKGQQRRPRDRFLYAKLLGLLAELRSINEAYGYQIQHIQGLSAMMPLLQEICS
Test: ATG_CAR_TRANS: Attagene TRANS-FACTORIAL HepG2 Assay for human Constitutive Androstane Receptor (CAR) (AID 2282969; active = hit-call score of the fitted dose curve at least 0.9, where 1 is the maximum;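 note: activators raise reporter mRNA above DMSO so AC50 marks induction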)
Conditions: HepG2 Attagene TRANS-FACTORIAL CAR reporter
How it was run: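 HepG2 cells transiently transfected with multiplexed GAL4-UAS reporter units expressing chimeric NR-Gal4 proteins; compound exposure 24 h. Reporter mRNA measured by RT-PCR, 6-FAM labelling, HpaI digestion and capillary electrophoresis; gain-of-signal fitted against DMSO baseline.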

Structure (SMILES)	outcome
NS(=O)(=O)C(F)(F)C(F)(F)C(F)(F)C(F)(F)C(F)(F)C(F)(F)C(F)(F)C(F)(F)F	inactive
O=C(NC(=O)c1c(F)cccc1F)Nc1cc(Cl)c(OC(F)(F)C(F)F)c(Cl)c1	inactive
CCC(C)(c1ccc(O)cc1)c1ccc(O)cc1	inactive
CCCCCCOC(=O)c1ccccc1C(=O)OCCCCCC	inactive
